In PubChem BioAssay AID720700 (The Scripps Research Institute Molecular Screening Center, 2013):
Screen size: about 370,000 compounds; about 3,100 (0.84%) were called active. The sample holds actives, similar compounds and a random draw of the others, so the mix is not that of the screen. No stated cut-off is given here; in the data, active means inhibition above about 9.5%; inactive means the rest.

Molecular target: 1-phosphatidylinositol 4,5-bisphosphate phosphodiesterase gamma-1 (Homo sapiens) (UniProt P19174)
Sequence (P19174 whole entry, looked up): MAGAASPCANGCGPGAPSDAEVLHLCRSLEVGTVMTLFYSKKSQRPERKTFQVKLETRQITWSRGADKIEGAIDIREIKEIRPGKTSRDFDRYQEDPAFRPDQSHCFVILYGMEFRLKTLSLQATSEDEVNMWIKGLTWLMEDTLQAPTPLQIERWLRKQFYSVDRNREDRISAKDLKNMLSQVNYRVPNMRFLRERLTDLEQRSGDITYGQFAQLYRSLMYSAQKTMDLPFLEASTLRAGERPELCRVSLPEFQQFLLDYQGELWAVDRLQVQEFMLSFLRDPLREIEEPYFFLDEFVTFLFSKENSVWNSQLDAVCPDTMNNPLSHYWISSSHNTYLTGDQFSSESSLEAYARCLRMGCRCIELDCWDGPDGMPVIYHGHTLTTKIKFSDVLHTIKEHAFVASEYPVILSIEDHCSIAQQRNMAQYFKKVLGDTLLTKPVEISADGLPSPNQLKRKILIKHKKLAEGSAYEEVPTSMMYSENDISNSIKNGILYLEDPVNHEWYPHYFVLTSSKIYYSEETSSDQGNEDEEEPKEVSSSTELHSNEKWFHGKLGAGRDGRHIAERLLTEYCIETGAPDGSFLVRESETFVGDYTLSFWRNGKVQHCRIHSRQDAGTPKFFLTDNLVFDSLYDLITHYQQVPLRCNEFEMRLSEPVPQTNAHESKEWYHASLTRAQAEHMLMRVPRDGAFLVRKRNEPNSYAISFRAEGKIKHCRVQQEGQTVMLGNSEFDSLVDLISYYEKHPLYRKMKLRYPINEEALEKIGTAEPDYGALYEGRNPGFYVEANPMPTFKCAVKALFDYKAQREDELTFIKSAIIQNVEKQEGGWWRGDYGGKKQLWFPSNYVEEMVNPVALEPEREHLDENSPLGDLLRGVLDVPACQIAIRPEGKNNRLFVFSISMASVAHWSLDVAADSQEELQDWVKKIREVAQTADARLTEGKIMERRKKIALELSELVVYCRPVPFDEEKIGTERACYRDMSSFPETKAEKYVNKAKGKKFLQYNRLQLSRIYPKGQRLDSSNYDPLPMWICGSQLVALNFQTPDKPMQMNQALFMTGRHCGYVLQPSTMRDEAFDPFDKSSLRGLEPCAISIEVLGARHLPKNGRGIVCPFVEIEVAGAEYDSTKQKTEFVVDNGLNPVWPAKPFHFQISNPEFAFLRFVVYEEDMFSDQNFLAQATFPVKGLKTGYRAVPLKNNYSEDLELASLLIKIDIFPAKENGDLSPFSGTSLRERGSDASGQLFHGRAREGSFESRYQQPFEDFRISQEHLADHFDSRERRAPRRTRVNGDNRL
Assay: blockers of human PLCG1 activity – biochemical, fluorescence, purified enzyme, primary screen (AID 720700)
Settings: purified PLC-gamma1, fluorogenic substrate, at 12.2 µM, stronger effect = higher value

SMILES | inhibition
CN(CCO)c1cccc2c1S(=O)(=O)N(Cc1cn(Cc3ccc(C(F)(F)F)cc3)nn1)Cc1ccccc1O2 | -12.9% (inactive)
CCc1ccccc1NC(=O)CSc1nnc(-c2cccs2)o1 | -2.39% (inactive)
COc1ccc(NC(=O)CC2C(=O)NC3CCCCC3N2C(=O)c2ccc(F)cc2)cc1 (configuration not stated) | 0.91% (inactive)
COc1ccccc1CNC(=O)CCCN1C(=O)NC2(CCCC2)C1=O | 1.01% (inactive)
Cc1cc(C)n2ncc(C(=O)Nc3ccc4c(c3)OCCO4)c2n1 | -0.99% (inactive)
COc1ccc(C=C2CCC3C(CCCC34OCCO4)C2=O)cc1 (configuration not stated) | 3.51% (inactive)
C=CC1=C(C(=O)O)N2C(=O)[C@@H](NC(=O)/C(=N/OCC(=O)O)c3csc(N)n3)[C@H]2SC1 | 22.2% (active)
Cc1cc(C)c(NC(=O)CN2CCCCCC2)c(C)c1 | 4.73% (inactive)
COCCCN(C(=S)Nc1c(C)cc(C)cc1C)C(C)c1ccncc1 (configuration not stated) | 12.6% (active)
N#Cc1cccc(NC(=O)c2cc(C3CCCCN3C(=O)CCc3ccccc3)on2)c1 (configuration not stated) | 5.27% (inactive)
C=CC[C@@H](CC(=O)NCCO)C(=O)N[C@H](C)COC(=O)[C@@H](CC=C)CC(=O)OC(C)(C)C | 9.97% (active)
COCCNc1nc(N)c([N+](=O)[O-])c(N2CCCCCC2)n1 | 7.3% (inactive)
O=C(CN1CCN(S(=O)(=O)c2ccc(F)cc2)CC1)NC1CC1 | -1.88% (inactive)
COc1ccccc1C(=O)N1C(CC(=O)Nc2ccccc2C)C(=O)NC2CCCCC21 (configuration not stated) | 9.7% (active)
CCC(C)CN1C(=O)CSCC1(C)C(=O)NCc1ccccc1 (configuration not stated) | 3.07% (inactive)
O=S(=O)(NCCCN1CCOCC1)c1ccc(F)c(Cl)c1 | -0.87% (inactive)
C=CCN1C(=O)[C@@H](CC(=O)NCCCCc2ccccc2)[C@]2(C(=O)OCC)CCCCC/C=C/12 | -0.06% (inactive)
COc1cccc(CCNC(=O)COc2cccc3c2OC(C)(C)C3)c1 | 3.51% (inactive)
COc1ccc(CCNC(=O)COC(=O)Cc2cccc(F)c2)cc1 | -3.08% (inactive)
CCOC(=O)N1CCC(NC(=O)Cc2cn(C)c3ccccc23)CC1 | 2.53% (inactive)
O=C(NCCCN1CCCCC1)C1CC(=O)N(CCc2ccccc2)C1 (configuration not stated) | 10% (active)
CC(C)N1CCCCC(NC(=O)C(C)(C)C)C1=O (configuration not stated) | -0.44% (inactive)
COc1ccc(/C(C)=N/N2CCOCC2)c(O)c1 | 15.9% (active)
N#Cc1ccccc1OC[C@@H](O)CN1CCC(C(O)(c2ccccc2)c2ccccc2)CC1 | 2.31% (inactive)
COC(=O)[C@]12C[C@H](CC(=O)N3CCOCC3)C(=O)N(Cc3ccc(Cl)cc3Cl)C1=C[C@H](C(C)C)O[C@@H]2C1CC1 | -1.21% (inactive)
CCC(=O)OCCCN1C(=O)CCC12CCC(c1ccccc1)CC2 (configuration not stated) | 1.02% (inactive)

SMILES | inhibition
C=C(C)C#CC(Cc1ccccc1)N(CC1CC1)/C(N)=N/C(=O)OCc1ccccc1 (configuration not stated) | -163% (inactive)
CCN(CC)C(=O)CC[C@@H]1CC[C@]2(CCCN(S(=O)(=O)C3CCCCC3)C2)O1 | -1.56% (inactive)
CCOc1ccc(CCNC(=O)COC(=O)c2c(OC)cccc2OC)cc1OCC | 6.67% (inactive)
COC(=O)c1ccccc1NC(=O)CSc1n[nH]c(-c2ccncc2)n1 | 1.06% (inactive)
Cc1ccc(CN2CCCCC(NC(=O)C3CCCCC3)C2=O)cc1 (configuration not stated) | 7.08% (inactive)
Cc1ccc(C)c(N2CCN(S(=O)(=O)c3c(C)[nH]c(C)c3C(=O)N3CCCC3)CC2)c1 | 17% (active)
O=C(Nc1ccc(C(F)(F)F)cc1)c1cccc(-n2cnnn2)c1 | -2.72% (inactive)
CCOC(=O)C1CCN(C(=O)C(C)(C)NC(=O)Nc2ccccc2Cl)CC1 | 0.94% (inactive)
C=CCNc1nc(N)c([N+](=O)[O-])c(NC2CCCCC2)n1 | 4.77% (inactive)
CCCC1CCC2(CCCN2CCOC(=O)NCc2ccccc2)CC1 (configuration not stated) | 2.03% (inactive)
Cc1cc(NS(=O)(=O)c2ccc(NC(=O)CSc3nnc(-c4ccc(C(C)(C)C)cc4)n3Cc3ccco3)cc2)nc(C)n1 | -1.67% (inactive)
C=C1C(C(C)C)N(C)C2=NC(c3ccccc3)CC(=O)N12 (configuration not stated) | -2.56% (inactive)
O=C(NC1CCCC1)C1CSCCS(=O)(=O)N1Cc1ccccc1 (configuration not stated) | -0.17% (inactive)
COC(=O)c1cccc(Cn2ccc3ccc(-c4ccc5ccn(C(=O)c6ccccc6C)c5c4)cc32)c1 | -16.3% (inactive)
Cc1ccc(C=O)c([B-](F)(F)F)c1 | 9.66% (active)
CC(C)CC1C(=O)N(Cc2cn(CC3CCCCC3)nn2)CCS(=O)(=O)N1Cc1ccc(-c2ccc(Cl)cc2)cc1 (configuration not stated) | 1.82% (inactive)
CC1(C)CC(=O)C=C(NCCCN2CCCC2=O)C1 | 1.47% (inactive)
CCOc1ccccc1NC(=O)C12CC3CC(C1)CC(c1ccc(C)cc1)(C3)C2 | 0.03% (inactive)
COC(=O)c1ccc(CSc2nnc(N)s2)o1 | -0.29% (inactive)
COc1ccc(CN2C/C(=C/c3ccccc3)N3C(=O)C[C@@H](c4ccccc4)N=C23)c(OC)c1 | -7.12% (inactive)
CC(N=Cc1nc(-c2ccccc2)oc1O)c1ccccc1 (configuration not stated) | 14.1% (active)
CN(C)[C@H]1CCN(c2cccc3c2S(=O)(=O)N2CC[C@H](C2)O3)C1 | 1.23% (inactive)
COC(=O)[C@]12C[C@H](CC(=O)N3CCN(C(=O)C4CC4)CC3)C(=O)N(CCC3=CCCCC3)C1=C[C@H](C(C)C)O[C@@H]2C1CC1 | -0.79% (inactive)
COc1ccc(N2CCN(CCNS(=O)(=O)c3ccc([N+](=O)[O-])cc3)CC2)cc1 | -0.14% (inactive)
COC(=O)C[C@@H]1CC[C@@H]2[C@H](COc3ccc(NC(=O)c4cccc(F)c4)cc3C(=O)N2C)O1 | 12.8% (active)
C=CC1=C(C(=O)O)N2C(=O)[C@@H](NC(=O)/C(=N\OCC(=O)O)c3csc(N)n3)[C@H]2SC1 | 23.4% (active)
